Results taken from PubChem BioAssay (NCATS).
Results filed as inconclusive are left out. Calls of active or inactive are those of the source. Unless noted, calls follow the shape of the dose curve; as a rule, active = well fitted curve in the direction sought with a large enough effect; inconclusive = small, poorly fitted or top-dose-only effect, or another doubt; inactive = no such curve, though single readings can be large; an effect the other way counts as inactive or inconclusive.

Legend:
[1] = target: Lysosomal acid glucosylceramidase (Homo sapiens) (UniProt P04062); test: Glucocerebrosidase-p2 (AID 348; in the data active = potency below about 10 µM; also: potency is read from the fitted curve at half-maximal effect); conditions: purified GBA, blue fluorogenic substrate, 40 min
Lysosomal acid glucosylceramidase (Homo sapiens), sequence (P04062 whole entry, looked up): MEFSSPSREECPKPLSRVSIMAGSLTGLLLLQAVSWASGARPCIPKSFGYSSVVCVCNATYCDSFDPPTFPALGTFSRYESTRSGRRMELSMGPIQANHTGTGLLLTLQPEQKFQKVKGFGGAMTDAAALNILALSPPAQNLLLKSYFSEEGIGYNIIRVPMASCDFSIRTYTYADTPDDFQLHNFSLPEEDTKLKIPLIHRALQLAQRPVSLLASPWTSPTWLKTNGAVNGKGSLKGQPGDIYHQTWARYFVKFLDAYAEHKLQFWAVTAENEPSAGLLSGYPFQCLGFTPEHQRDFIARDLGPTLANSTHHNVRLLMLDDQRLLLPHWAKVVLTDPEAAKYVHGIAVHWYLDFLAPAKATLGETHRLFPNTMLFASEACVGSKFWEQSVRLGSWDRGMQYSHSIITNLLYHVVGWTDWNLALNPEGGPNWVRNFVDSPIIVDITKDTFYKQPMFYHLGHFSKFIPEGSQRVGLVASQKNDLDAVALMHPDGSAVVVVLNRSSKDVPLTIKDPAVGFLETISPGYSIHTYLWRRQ
How it was run: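 Normal human glucocerebrosidase (0.2 nM) with blue fluorogenic substrate (80 uM final) in citrate/phosphate pH 5.9 with 10mM sodium taurocholate, 0.01% tween-20; 40 min RT, NaOH/glycine stop; fluorescence Ex 365/Em 440; AC50 from a titration from 0.6 nM upwards.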

[2] = AP1 Signaling Pathway (AID 357; active = well fitted curve in either direction with a large enough effect, not every such curve was filed as active;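 also: ME-180 reporter cells stimulated with EGF at its EC50 level; % is scaled to controls: 0 for no effect and ±100 for the full control effect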); conditions: ME-180 AP-1-bla reporter, EGF-induced, beta-lactamase ratio, 5 h; at 7.69 µM (top of the series) unless noted
How it was run: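 First, ME-180 AP-1-bla cells were cultured overnight at 37 °C in low-serum Opti-MEM. Next, titrated compounds with EC50 EGF were incubated 5 hours. Finally, CCF4 was added for 2.5 hours and the 460/530 nm ratio recorded.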

[3] = target: Cytochrome P450 1A2 (Homo sapiens) (UniProt P05177); test: p450-cyp1a2 (AID 410; calls by dose curve; also: potency is read from the fitted curve at half-maximal effect); conditions: recombinant CYP1A2, luciferin-ME demethylation, luminescence; series mostly up to 57 µM
Cytochrome P450 1A2 (Homo sapiens), sequence (P05177 whole entry, looked up): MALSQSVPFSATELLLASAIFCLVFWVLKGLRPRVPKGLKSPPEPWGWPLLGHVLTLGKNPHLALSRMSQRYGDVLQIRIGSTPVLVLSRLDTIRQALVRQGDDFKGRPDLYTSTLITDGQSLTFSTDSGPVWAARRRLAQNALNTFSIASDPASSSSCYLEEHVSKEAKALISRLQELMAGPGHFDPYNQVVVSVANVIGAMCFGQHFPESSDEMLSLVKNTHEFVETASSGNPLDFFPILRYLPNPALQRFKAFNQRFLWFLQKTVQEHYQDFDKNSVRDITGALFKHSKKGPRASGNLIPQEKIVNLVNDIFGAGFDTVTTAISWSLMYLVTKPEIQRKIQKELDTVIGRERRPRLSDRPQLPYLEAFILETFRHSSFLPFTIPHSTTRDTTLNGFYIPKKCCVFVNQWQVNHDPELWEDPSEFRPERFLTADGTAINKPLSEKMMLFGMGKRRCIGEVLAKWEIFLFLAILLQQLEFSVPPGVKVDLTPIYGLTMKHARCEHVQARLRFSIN
How it was run: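 20nM CYP1A2, 100uM Luciferin-ME (=Km), 100mM KPO4; cpd 10 min RT; +NADPH regen, 60 min RT; stop/detect 20 min; luminescence. Normalized to furafylline 57 uM = full inhibition.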

[4] = NFAT Signaling Pathway (AID 444; active = well fitted curve in either direction with a large enough effect, not every such curve was filed as active;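 also: carbachol stimulus at about its EC50 of 1 µM final; % is scaled to controls: 0 for no effect and ±100 for the full control effect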); conditions: Jurkat NFAT-bla M1, carbachol, beta-lactamase ratio, 5 h; at 7.69 µM (top of the series) unless noted
How it was run: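 Jurkat cells with NFAT-driven β-lactamase reporter and co-expressed M1 receptor, stimulated with carbachol (final 1 uM, ~EC50), compound titration, 5 h at 37 °C. CCF4 loaded 1 h at RT; 460/530 nm ratio gave %activity and AC50.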

[5] = Stat Signaling Pathway (AID 446; active = well fitted curve in either direction with a large enough effect, not every such curve was filed as active;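 also: ME-180 cervical cancer cells given 40 pM IL-6 alongside compound; SIE-controlled beta-lactamase reporter measured as 460/530 nm FRET emission ratio; % is scaled to controls: 0 for no effect and ±100 for the full control effect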); conditions: ME-180 SIE beta-lactamase reporter, IL-6 stimulated, 5 h; at 7.69 µM (top of the series) unless noted
How it was run: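 Compound effects on IL-6-induced STAT reporter activity were measured in ME-180 cells. After overnight culture, cells were co-treated with 40 pM IL-6 for 5 hrs before beta-lactamase substrate loading at room temperature.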

[6] = target: Glucocorticoid receptor (Homo sapiens) (UniProt P04150); test: GR-GFP Redistribution (AID 450;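 active = compounds whose dose series gives a full or clear partial fitted curve of increased nuclear translocation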; also: potency is read from the fitted curve at half-maximal effect); conditions: U2OS GR-GFP nuclear translocation, laser cytometry, 2 h
Glucocorticoid receptor (Homo sapiens), sequence (P04150 whole entry, looked up, the tested form may be a part): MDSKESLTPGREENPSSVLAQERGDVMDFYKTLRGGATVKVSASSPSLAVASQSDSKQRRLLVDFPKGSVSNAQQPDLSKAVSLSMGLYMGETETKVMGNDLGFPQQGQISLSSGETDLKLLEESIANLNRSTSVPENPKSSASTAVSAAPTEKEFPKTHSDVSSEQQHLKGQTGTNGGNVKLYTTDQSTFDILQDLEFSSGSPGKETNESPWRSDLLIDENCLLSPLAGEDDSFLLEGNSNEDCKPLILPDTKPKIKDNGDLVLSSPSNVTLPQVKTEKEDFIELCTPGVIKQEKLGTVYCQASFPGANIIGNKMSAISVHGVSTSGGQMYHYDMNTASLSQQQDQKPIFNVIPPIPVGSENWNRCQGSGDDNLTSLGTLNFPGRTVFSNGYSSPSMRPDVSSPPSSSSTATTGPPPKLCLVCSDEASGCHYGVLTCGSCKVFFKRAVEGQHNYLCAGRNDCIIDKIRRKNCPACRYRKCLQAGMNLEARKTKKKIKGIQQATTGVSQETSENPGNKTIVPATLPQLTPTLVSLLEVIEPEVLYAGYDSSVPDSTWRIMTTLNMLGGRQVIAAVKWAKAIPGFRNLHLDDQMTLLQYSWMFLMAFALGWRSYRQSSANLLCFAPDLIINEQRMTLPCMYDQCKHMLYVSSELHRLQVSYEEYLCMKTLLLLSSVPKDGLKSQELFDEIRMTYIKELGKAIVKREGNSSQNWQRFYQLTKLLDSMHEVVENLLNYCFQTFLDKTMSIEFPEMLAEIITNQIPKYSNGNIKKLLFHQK

[7] = target: Glucocorticoid receptor (Homo sapiens) (UniProt P04150); test: GR-EFC Redistribution (AID 451; calls by dose curve; also: potency is read from the fitted curve at half-maximal effect); conditions: CHO-K1 GR-EFC translocation, beta-gal luminescence, 2 h
How it was run: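 CHO-K1 cells expressing nuclear EA and GR-ED fragments of b-gal; compounds titrated up to 46 uM final, 2 h at 37 C. GR nuclear translocation read as complemented b-gal luminescence after 1 h RT detection.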

[8] = target: Mitogen-activated protein kinase 10 (Mus musculus) (UniProt Q61831); test: JNK3 AlphaScreen Assay (AID 530; active = well fitted curve in either direction with a large enough effect, not every such curve was filed as active;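 also: kinase came from lysate of stimulated human HepG2 cells; signal reports phosphorylation of biotinylated GST-cJun 1-79 at Ser73 with 10 µM ATP; % is scaled to controls: 0 for no effect and ±100 for the full control effect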); conditions: JNK3 lysate, c-Jun phosphorylation; series mostly up to 57.1 µM
How it was run: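 HepG2 lysate (IL-1b/TNFa pre-activated) + biotin-GST-cJun 1-79 + anti-pSer73 cJun; cpd titration, 15 min RT; ATP 10 uM start; Tris pH 7.6, MgCl2, DTT, vanadate; beads in EDTA buffer; AlphaScreen.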

[9] = target: 3',5'-cyclic-AMP phosphodiesterase 4B (Homo sapiens) (UniProt Q07343); test: qHTS Assay for Inhibitors of PDE-IV (AID 607; active = well fitted activation curve with a large enough effect in the main read-out, with a control signal flat, not every such curve was filed as active; also: % of control where 0% means no effect); conditions: HEK293 ACTOne CNG channel cells, membrane potential fluorescence; series mostly up to 22.9 µM
3',5'-cyclic-AMP phosphodiesterase 4B (Homo sapiens), sequence (Q07343 whole entry, looked up): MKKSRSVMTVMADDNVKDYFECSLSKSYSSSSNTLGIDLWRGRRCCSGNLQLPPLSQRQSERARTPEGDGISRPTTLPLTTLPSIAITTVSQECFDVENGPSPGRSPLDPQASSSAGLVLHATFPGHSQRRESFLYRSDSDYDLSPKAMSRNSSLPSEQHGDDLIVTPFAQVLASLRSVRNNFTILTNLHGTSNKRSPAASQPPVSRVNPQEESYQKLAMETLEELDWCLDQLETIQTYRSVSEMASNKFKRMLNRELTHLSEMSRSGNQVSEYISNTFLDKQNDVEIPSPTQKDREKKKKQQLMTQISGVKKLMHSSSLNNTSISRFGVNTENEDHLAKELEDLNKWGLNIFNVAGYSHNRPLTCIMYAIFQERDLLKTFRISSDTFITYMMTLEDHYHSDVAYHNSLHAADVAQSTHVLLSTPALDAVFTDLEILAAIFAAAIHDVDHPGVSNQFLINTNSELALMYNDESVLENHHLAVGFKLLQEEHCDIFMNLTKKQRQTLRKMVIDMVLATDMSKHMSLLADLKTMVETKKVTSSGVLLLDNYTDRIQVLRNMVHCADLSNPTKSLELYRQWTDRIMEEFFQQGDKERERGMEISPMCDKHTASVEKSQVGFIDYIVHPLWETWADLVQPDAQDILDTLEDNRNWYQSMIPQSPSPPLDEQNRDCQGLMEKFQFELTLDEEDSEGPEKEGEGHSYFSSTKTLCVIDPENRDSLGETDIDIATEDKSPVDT
How it was run: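 ACTOne HEK293 cells carry a modified cAMP-gated CNG channel and express endogenous PDE4; plated 1000 cells/well, compounds up to 22.9 uM final. Membrane-potential dye fluorescence (ex 535/em 590) was read; parental cells received 10 uM forskolin + 100 uM RO 20-1724.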

[10] = target: Cytochrome P450 3A4 (Homo sapiens) (UniProt P08684); test: qHTS Assay for Inhibitors and Substrates of Cytochrome P450 3A4 (AID 884); conditions: recombinant CYP3A4, Luciferin-PPXE luminescence; series mostly up to 57.1 µM; also: potency is read from the fitted curve at half-maximal effect; nearly all actives have a fitted effect of over 50% in size
Cytochrome P450 3A4 (Homo sapiens), sequence (P08684 whole entry, looked up): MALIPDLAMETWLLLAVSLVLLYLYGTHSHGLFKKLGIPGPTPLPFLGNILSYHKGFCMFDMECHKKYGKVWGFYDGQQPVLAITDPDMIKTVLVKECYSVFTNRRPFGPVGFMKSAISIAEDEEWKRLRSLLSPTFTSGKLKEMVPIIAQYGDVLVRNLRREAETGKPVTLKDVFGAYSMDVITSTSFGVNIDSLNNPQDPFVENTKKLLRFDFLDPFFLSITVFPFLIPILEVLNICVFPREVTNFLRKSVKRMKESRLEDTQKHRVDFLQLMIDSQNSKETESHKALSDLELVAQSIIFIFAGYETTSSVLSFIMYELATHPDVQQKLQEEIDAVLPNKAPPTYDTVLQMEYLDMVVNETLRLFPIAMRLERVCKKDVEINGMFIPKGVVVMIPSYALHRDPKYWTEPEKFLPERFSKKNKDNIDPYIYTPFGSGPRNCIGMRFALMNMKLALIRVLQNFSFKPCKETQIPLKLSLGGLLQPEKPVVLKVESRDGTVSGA
How it was run: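 Luminescent readout of luciferin produced by CYP3A4 (20 nM) dealkylation of Luciferin-PPXE, 25 uM (its KM). NADPH-driven reaction ran 60 min at RT after 10 min compound preincubation; data scaled to 57 uM ketoconazole as 100% inhibition.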

[11] = target: Cytochrome P450 3A4 (Homo sapiens) (UniProt P08684); test: qHTS Assay for Activators of Cytochrome P450 3A4 (AID 885); conditions: recombinant CYP3A4, Luciferin-PPXE luminescence, 60 min; series mostly up to 57.1 µM; also: nearly all actives have a fitted effect of over 65% in size
How it was run: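 CYP3A4 activity: Luciferin-PPXE O-dealkylation, 25uM substrate, 200mM KPO4, RT throughout. Read-out is luciferase luminescence; higher values reflect activation.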

[12] = target: Cytochrome P450 2D6 (Homo sapiens) (UniProt P10635); test: qHTS Assay for Inhibitors and Substrates of Cytochrome P450 2D6 (AID 891); conditions: recombinant CYP2D6, luciferin-ME EGE luminescence; series mostly up to 57.1 µM; also: potency is read from the fitted curve at half-maximal effect; nearly all actives have a fitted effect of over 60% in size
Cytochrome P450 2D6 (Homo sapiens), sequence (P10635 whole entry, looked up): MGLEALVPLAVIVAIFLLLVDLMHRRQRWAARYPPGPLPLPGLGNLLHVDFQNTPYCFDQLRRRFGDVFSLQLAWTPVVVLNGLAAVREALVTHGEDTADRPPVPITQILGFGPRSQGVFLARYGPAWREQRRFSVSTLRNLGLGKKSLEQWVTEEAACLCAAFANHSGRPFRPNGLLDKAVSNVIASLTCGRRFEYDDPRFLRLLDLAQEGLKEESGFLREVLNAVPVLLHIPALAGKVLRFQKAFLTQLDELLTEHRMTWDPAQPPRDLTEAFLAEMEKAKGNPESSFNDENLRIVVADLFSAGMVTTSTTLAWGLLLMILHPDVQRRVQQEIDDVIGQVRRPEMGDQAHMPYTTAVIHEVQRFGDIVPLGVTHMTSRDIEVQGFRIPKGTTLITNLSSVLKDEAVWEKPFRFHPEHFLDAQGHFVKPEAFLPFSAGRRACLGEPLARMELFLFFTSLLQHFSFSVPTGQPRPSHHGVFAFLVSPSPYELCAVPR
How it was run: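 Luminescent read-out of luciferin formed by 5 nM human CYP2D6 demethylating 30 uM Luciferin-ME EGE (Km level) over 60 min at room temperature after NADPH regeneration addition. Data normalized to full inhibition by 1.43 uM quinidine.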

[13] = qHTS Assay for Lipid Storage Modulators (AID 1519; calls by dose curve); conditions: Drosophila S3 cells, BODIPY lipid droplet/cell ratio, laser cytometry, cells loaded with oleic acid; for activity change, negative = inhibition: at 57.5 µM (top of the series)
How it was run: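 Cells seeded at 5,000 per well were treated with compounds over a concentration series and loaded with oleic acid (400 uM, as added). Lipid droplet fluorescence (488 nm excitation, 500-530 nm channel) was read by laser-scanning cytometry and normalized to 20 uM Triacsin C.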

[14] = target: Dual specificity protein kinase CLK4 (Homo sapiens) (UniProt Q9HAZ1); test: qHTS Assay for Inhibitors of CDC-like Kinase 4 (Kinase-Glo Assay) (AID 1770); conditions: recombinant Clk4, Kinase-Glo ATP depletion luminescence; series mostly up to 66.7 µM; also: nearly all actives have a fitted effect of over 65% in size; also: potency is read from the fitted curve at half-maximal effect
Dual specificity protein kinase CLK4 (Homo sapiens), sequence (Q9HAZ1 whole entry, looked up): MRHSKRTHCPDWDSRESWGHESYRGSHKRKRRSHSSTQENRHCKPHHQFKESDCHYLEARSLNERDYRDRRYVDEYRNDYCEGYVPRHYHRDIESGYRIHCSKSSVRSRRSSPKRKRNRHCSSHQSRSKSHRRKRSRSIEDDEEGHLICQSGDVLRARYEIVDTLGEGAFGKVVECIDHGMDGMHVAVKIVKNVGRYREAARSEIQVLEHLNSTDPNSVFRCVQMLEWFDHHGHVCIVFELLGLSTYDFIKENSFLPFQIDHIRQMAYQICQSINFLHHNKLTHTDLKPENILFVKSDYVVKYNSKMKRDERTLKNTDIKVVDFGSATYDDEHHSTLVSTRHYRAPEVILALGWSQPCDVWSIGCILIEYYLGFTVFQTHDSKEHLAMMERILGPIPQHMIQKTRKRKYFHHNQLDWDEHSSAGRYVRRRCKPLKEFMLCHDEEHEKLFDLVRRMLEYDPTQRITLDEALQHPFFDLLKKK
How it was run: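 Substrate mix (RS peptide 100 uM, ATP 1 uM) dispensed, compound pinned in, then Clk4 added to 25 nM final. Incubated 4.5 h at RT; Kinase-Glo reagent added, luminescence read after 5 min.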

[15] = target: Dual specificity protein kinase CLK4 (Homo sapiens) (UniProt Q9HAZ1); test: qHTS Assay for Inhibitors of CDC-like Kinase 4 (ADP-Glo Assay) (AID 1771); conditions: recombinant CLK4, ADP-Glo luminescence; series mostly up to 80 µM; also: nearly all actives have a fitted effect of over 70% in size; also: potency is read from the fitted curve at half-maximal effect
How it was run: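 25 nM Clk4, 100 uM RS peptide, 1 uM ATP (final); 2 mM MgCl2, 0.5 mM EGTA, 2.5 mM DTT, 0.01% Triton X-100; 1 hr RT. ADP-Glo readout: ATP depletion 45 min, conversion/luciferase 30 min, luminescence.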

[16] = target: Ubiquitin carboxyl-terminal hydrolase 1 (Homo sapiens) (UniProt O94782); test: Inhibitors of USP1/UAF1: Pilot qHTS (AID 504865); conditions: purified USP1/UAF1, Ub-rhodamine cleavage fluorescence; series mostly up to 54.9 µM;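 also: rhodamine fluorescence freed from ubiquitin-rhodamine substrate followed over time; top concentration of the series differs between compounds; % is scaled to controls: 0 for no effect and ±100 for the full control effect; nearly all actives have a fitted effect of over 35% in size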
Ubiquitin carboxyl-terminal hydrolase 1 (Homo sapiens), sequence (O94782 whole entry, looked up): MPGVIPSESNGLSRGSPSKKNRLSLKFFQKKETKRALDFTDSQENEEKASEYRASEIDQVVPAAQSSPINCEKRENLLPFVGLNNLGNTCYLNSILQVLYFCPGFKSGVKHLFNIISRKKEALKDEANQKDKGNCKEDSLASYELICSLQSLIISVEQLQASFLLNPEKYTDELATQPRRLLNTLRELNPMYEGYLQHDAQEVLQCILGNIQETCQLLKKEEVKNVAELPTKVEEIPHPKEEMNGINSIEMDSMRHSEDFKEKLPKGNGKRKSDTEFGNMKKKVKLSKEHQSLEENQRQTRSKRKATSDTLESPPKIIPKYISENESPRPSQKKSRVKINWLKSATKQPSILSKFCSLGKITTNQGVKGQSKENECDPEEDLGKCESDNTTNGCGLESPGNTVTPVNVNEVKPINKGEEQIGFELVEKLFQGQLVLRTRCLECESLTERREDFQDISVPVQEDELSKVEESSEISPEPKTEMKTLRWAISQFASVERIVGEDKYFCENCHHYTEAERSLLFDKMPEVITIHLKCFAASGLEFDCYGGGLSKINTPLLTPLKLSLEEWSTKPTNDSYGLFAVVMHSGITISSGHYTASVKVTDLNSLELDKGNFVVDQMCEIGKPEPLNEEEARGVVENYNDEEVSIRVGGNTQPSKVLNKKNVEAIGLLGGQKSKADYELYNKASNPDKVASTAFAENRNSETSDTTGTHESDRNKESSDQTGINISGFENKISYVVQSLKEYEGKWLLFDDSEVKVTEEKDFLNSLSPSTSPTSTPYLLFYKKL
How it was run: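 In 50mM HEPES pH 7.8 containing 0.5mM EDTA, 1mM TCEP, 0.1 mg/ml BSA and 0.01% Tween-20, 1nM USP1/UAF1 is exposed to compound for 15 min, then Ub-Rho (150nM final) is added and fluorescence is read over time.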

[17] = Primary qHTS for small molecule stabilizers of the endoplasmic reticulum resident proteome: Secreted ER Calcium Modulated Protein (SERCaMP) assay (AID 1508630); conditions: SH-SY5Y GLuc-SERCaMP (Gaussia luciferase released on ER calcium loss) secretion, thapsigargin, luminescence; series mostly up to 38.4 µM; also: % is scaled to controls: 0 for no effect and ±100 for the full control effect
How it was run: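 The SH-SY5Y reporter protocol was run at 3 concentrations up to 38.3 uM (primary) or 11 concentrations (follow-up): 16 h compound, 100 nM thapsigargin for 4 h, then extracellular luciferase luminescence.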

[18] = target: Dual specificity protein kinase CLK4 (Homo sapiens) (UniProt Q9HAZ1); test: qHTS Assay for Inhibitors of CDC-like Kinase 4 (ADP-FP Assay) (AID 1795); conditions: Transcreener ADP fluorescence polarization; series mostly up to 50 µM;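 also: recombinant human CLK4 phosphorylating RS repeat peptide at 1 µM ATP; % is scaled to controls: 0 for no effect and ±100 for the full control effect; nearly all actives have a fitted effect of over 60% in size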
How it was run: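 Clk4 6.25 nM; RS peptide 100 uM; ATP 1 uM; 25 mM Tris pH 7.5, 10 mM MgCl2; 1 h reaction. ADP detected via antibody/orange tracer FP displacement; TG003 positive control.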

[19] = qHTS Assay for Identification of Small Molecule Agonists for Hypoxia Response Element Signaling Pathway (AID 914; active = well fitted activation curve with a large enough effect in the signal ratio, with a control signal flat, not every such curve was filed as active; the % refers to the signal ratio; also: potency is read from the fitted curve at half-maximal effect); conditions: ME-180 (cervical carcinoma) HRE-bla reporter, beta-lactamase ratio, CoCl2, 17 h; activation: stronger effect = higher value
How it was run: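 AC50 values come from titration-series %Activity, taken as the 460/530nm ratio of CCF4 fluorescence (excitation 405nm). CellSensor HRE-bla ME-180 cells were treated 17 hours at 37 C with compound plus an EC50 level of CoCl2.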

[20] = measured here: cell count channel max response
[21] = measured here: lipid channel max response

CN1CCN(c2ncnc3ccc(-c4ccc5c(c4)OCO5)cc23)CC1
4.86%: max response [13, 20]
inactive: Potency [1] > 11.4 µM | activity change, negative = inhibition [2] -24.4% | activity change, negative = inhibition [4] -20.4% | activity, negative = inhibition [5] 6.89% | Potency [6] > 46 µM | Potency [7] > 46 µM | outcome [8] | Potency [9] | Potency [11] | activity change, negative = inhibition [13] 4.95% | Potency [16] | Potency [17]
5.74%: max response [13, 21]
active: Potency [3] 2.51 µM | Potency [10] 7.94 µM | Potency [12] 251 nM | Potency [14] 0.282 µM | Potency [15] 0.562 µM

COc1cccc(-c2nc(NCc3ccccc3)c3ccccc3n2)c1
inactive: Potency [1] > 11.4 µM | activity change, negative = inhibition [2] -17.6% | activity change, negative = inhibition [4] 0.742% | activity, negative = inhibition [5] -12.9% | Potency [6] > 46 µM | Potency [7] > 46 µM | outcome [8] | Potency [11] | activity change, negative = inhibition [13] -4.54% | Potency [16] | Potency [17]
10.5%: max response [13, 20]
active: Potency [3] 3.16 µM | Potency [14] 6.31 µM | Potency [15] 6.31 µM
2.86%: max response [13, 21]

Cc1ccccc1-c1cncnc1NCc1cccs1
inactive: activity change, negative = inhibition [2] 1.41% | activity change, negative = inhibition [4] 2.62% | activity, negative = inhibition [5] 3.53% | Potency [6] > 46 µM | Potency [7] > 46 µM | outcome [8] | Potency [11] | activity change, negative = inhibition [13] 5.75% | Potency [14] | Potency [15] | Potency [18] | Potency [17]
15.6%: max response [13, 21]
11.6%: max response [13, 20]
active: Potency [3] 3.16 µM | Potency [10] 0.501 µM

COc1ccc(-n2c(=O)c(-c3ccc(F)cc3)nc3cnc(N4CCOCC4)nc32)cc1
inactive: Potency [1] > 11.4 µM | activity change, negative = inhibition [4] 12.6% | Potency [6] > 9.22 µM | Potency [7] > 46 µM | outcome [8] | Potency [9] | activity change, negative = inhibition [13] 4.12% | Potency [14] | Potency [15] | Potency [18] | Potency [16] | Potency [17]
4.35%: max response [13, 21]
active: Potency [19] 3.16 µM
3.3%: max response [13, 20]

CCNc1ncc2nc(-c3cn(C)c4ccccc34)c(=O)n(C)c2n1
active: Potency [3] 0.1 µM
27.7%: max response [13, 21]
19.5%: max response [13, 20]
inactive: activity change, negative = inhibition [2] -15.1% | activity change, negative = inhibition [4] 2.68% | activity, negative = inhibition [5] -2.13% | Potency [6] > 9.22 µM | Potency [7] > 46 µM | outcome [8] | Potency [11] | activity change, negative = inhibition [13] 8.66% | Potency [14] | Potency [15] | Potency [18] | Potency [16] | Potency [17]
